Measured values reported in PubChem BioAssay AID2147 (National Center for Advancing Translational Sciences (NCATS), 2009).
Out of some 230,000 compounds screened, about 3,600 (1.6%) were called active. Inconclusive results (about 15%) are left out. Many of the other results were omitted from the sample, so actives are more common in it than they were. Unmarked numbers belong to inactive results. Calls follow the shape of the dose curve; as a rule, active = well fitted inhibition curve with a large enough effect (not every such curve was filed as active); inconclusive = small, poorly fitted or top-dose-only effect, or another doubt; inactive = no such curve, though single readings can be large or run the other way.

Biological target: Lysine-specific demethylase 4E (Homo sapiens) (UniProt B2RXH2)
Assay: qHTS Assay for Inhibitors of Human Jumonji Domain Containing 2E (JMJD2E)
Settings: JMJD2E catalytic domain, FDH-coupled NADH fluorescence (FDH is formaldehyde dehydrogenase); series mostly up to 57.1 µM; activity change, negative = inhibition: at the top concentration
Description: Assay Provider: Structural Genomics Consortium [SGC] Screening Center PI: Austin, C.P. Screening Center: NIH Chemical Genomics Center [NCGC] The fine interplay among methylation states of several lysine residues on the tails of histone proteins is a major determinant of the transcriptional state of the associated DNA coding regions and is commonly referred to as the histone code. Histone lysine demethylases catalyze the removal of methyl groups from methylated lysine sidechains on histones H3 and H4, thus antagonizing the reactions catalyzed by histone lysine methyltransferases. […] In search for novel inhibitors of JMJD2E demethylase, a member of the largest set of histone demethylases belonging to the Fe(II) and 2-oxoglutarate oxygenase (2OG) superfamily, we performed a quantitative high-throughput screen (Inglese 2006) by using an assay which utilizes a trimethylated peptide substrate corresponding to a fragment of histone H3 (sequence ARKme3STGGK) with detection of the formaldehyde co-product in real time by a formaldehyde dehydrogenase (FDH) coupled reaction. FDH catalyzes oxidation of formaldehyde to formic acid with the concomitant reduction of the non-fluorescent beta-nicotinamide adenine dinucleotide hydrate (NAD+) cofactor to the fluorescent NADH co-product. References: Inglese, J., Auld, D., Jadhav, A., Johnson, R., Simeonov, A., Yasgar, A., Zheng, W. and Austin, C. Proc Natl Acad Sci USA 2006, 103, 11473-11478. N. R. Rose, S. S. Ng, J. Mecinovic, B. M. Lienard, S. H. Bello, Z. Sun, M. A. McDonough, U. Oppermann and C. J. Schofield, J Med Chem, 2008, 51, 7053-7056. Sakurai, M., Rose, N., Schultz, L., Quinn, A., Jadhav, A., Ng, S., Oppermann, U., Schofield, C.J. and Simeonov, A. Mol BioSystems 2009, in press. S. Michael, D. Auld, C. Klumpp, A. Jadhav, W. Zheng, N. Thorne, C. Austin, J. Inglese and A. Simeonov, Assay Drug Dev Technol, 2008, 6, 637-657.
Reagents and Controls: Ferrous ammonium sulfate, (+)-sodium L-ascorbate, beta-nicotinamide adenine dinucleotide hydrate (NAD+), Tween-20, formaldehyde dehydrogenase from P. putida (FDH), and disodium 2-oxoglutarate were from Sigma (St. Louis, MO). Black solid-bottom 384-well or 1,536-well assay plates were from Greiner Bio-One (Monroe, NC). Enzyme was supplied by Prof. Udo Oppermann, SGC-Oxford. The catalytic domain of human JMJD2E (residues 1-337) was produced as an N-terminally His6-tagged protein in E. coli, and purified by Ni-affinity chromatography and size-exclusion chromatography, and stored in HEPES 50 mM/ NaCl 500 mM pH 7.5, as reported in Rose 2008. The trimethylated histone peptide substrate ARK(me3)STGGK was synthesized and HPLC-purified by the Tufts University Core Facility (Boston, MA). Substrate solution (Sakurai 2009) contained 50 uM ARK(me3)STGGK, 0.00025 U/uL FDH, 50 uM 2-oxoglutarate, 250 uM NAD+, 1 mM ascorbate, and 10 uM ferrous ammonium sulfate. Controls and plate map: Buffer (150 mM HEPES pH 7.5 containing 0.01% Tween-20) in columns 3 and 4 as negative control (no enzyme) and 100 nM JMJD2E final concentration in columns 1,2, and 5-48. Assay Steps: Enzyme and buffer solutions (3 uL) were dispensed into a 1,536-well Greiner black solid-bottom assay plate. The library compounds (23 nL) were transferred using a Kalypsys pintool equipped with 1,536-pin array. The plate was incubated at room temperature (15 min), and then a 1 uL aliquot of substrate solution was added to initiate the reaction. The plate was transferred to ViewLux imager where an initial reading using standard UV optics (Ex 340 nm, Em 450 nm) was obtained. The plate was then removed from the reader, incubated for 30 minutes at room temperature, and returned to the reader for a second fluorescence reading. A fully automated robotic screening system (Kalypsys Inc, San diego, CA) was used to perform the above steps as described previously (Michael 2008). […]
Also: nearly all actives have a fitted effect of over 50% in size.
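For activity change, negative = inhibition in this document: 0% = wells with enzyme and -100% = buffer wells without enzyme.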
Potency is read from the fitted curve at half-maximal effect.

Chain of Lysine-specific demethylase 4E (Homo sapiens) (B2RXH2 1-337 limits assumed): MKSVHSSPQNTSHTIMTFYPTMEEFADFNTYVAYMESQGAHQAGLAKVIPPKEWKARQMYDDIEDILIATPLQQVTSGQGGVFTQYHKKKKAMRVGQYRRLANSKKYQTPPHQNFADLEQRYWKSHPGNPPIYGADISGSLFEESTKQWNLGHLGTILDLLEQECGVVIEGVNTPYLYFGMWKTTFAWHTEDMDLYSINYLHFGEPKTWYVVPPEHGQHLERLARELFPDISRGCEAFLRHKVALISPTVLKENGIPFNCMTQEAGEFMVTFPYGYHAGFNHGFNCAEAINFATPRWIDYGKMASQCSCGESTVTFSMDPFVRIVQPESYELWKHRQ

| SMILES | activity change, negative = inhibition [%] | Potency |
| --- | --- | --- |
| COc1ccc(Cc2nnc(N/N=C/c3ccccc3O)[nH]c2=O)cc1OC | – | 6.31 µM (active) |
| CCCCCCCCCCCCC(NC(C)=O)(C(=O)OCC)C(=O)OCC | -21.7 | – |
| Cc1nnc(N/N=C/c2ccccn2)[nH]c1=O | – | 7.94 µM (active) |
| O=C(CSc1ncn[nH]1)Nc1nc(-c2cccc([N+](=O)[O-])c2)cs1 | 14.6 | – |
| CC(=O)N1CCC(N(C(=O)Nc2ccc(Cl)cc2)C(C)C)CC1 | 6.42 | – |
| COc1cccc(N2C(=O)CC(N3CCc4ccccc4C3)C2=O)c1 (stereo not given) | -5.44 | – |
| COc1cc(C2C(C#N)=C(C)NC3=C2C(=O)CC(C)(C)C3)ccc1O (stereo not given) | – | 12.6 µM (active) |
| Cc1ccc(C(C[N+](=O)[O-])c2c(C)cc3ccccn23)cc1 (stereo not given) | – | 25.1 µM (active) |
| Cc1cc(C)c(C)c(S(=O)(=O)N[C@@H](C)C(=O)OC(C)C(=O)NC(N)=O)c1C (stereo not given in full) | 11.9 | – |
| O=C(CCCCCNC(=O)c1ccccc1)N/N=C/c1ccccc1 | -2.53 | – |
| CCC(C)c1ccc(O)c(/C=N/O)c1 (stereo not given) | -5.09 | – |
| S=c1nc2ccccc2c2nc(-c3cccnc3)[nH]n12 | -7.81 | – |
| COc1ccc(C2CC(c3ccccc3)=NN2C(=O)CSc2nccc(=O)[nH]2)cc1 (stereo not given) | 3.32 | – |
| c1ccc(C2c3[nH]c4ccccc4c3CCN2Cc2cccn2-c2cccnc2)nc1 (stereo not given) | – | 14.1 µM (active) |
| CN(C)c1cc(-c2ccc(F)cc2)oc(=O)c1Cl | 1.02 | – |
| O=C(CCCN1C(=O)/C(=C\c2ccccc2)SC1=S)Nc1ccccc1O | 0.574 | – |
| Cc1cc(C)n(CC(C)NCc2c(C(=O)N3CCOCC3)nc3c(C)cccn23)n1 (stereo not given) | -4.89 | – |
| COc1ccc(N=C(C)c2sc3ccccc3c2O)cc1 | -1.68 | – |
| CCN(CC)CCN1C(=O)C(=O)/C(=C(/O)c2ccccc2)C1c1ccccc1F (stereo not given) | -9.65 | – |
| COCc1ccc(C(=O)N2CCc3c([nH]c4ccccc34)C2c2ccccn2)s1 (stereo not given) | 1.42 | – |
| O=C(c1cccnc1)N(c1cc2sc(=O)oc2c2ccccc12)S(=O)(=O)c1ccccc1 | – | 14.1 µM (active) |
| CCOC(=O)c1c(C)[nH]c(=S)c(C#N)c1-c1ccccc1 | -6.99 | – |
| COc1ccc(-c2csc(Nc3ccccn3)n2)cc1 | 1.24 | – |
| OCCC1CN(Cc2cnc(-c3ccccc3)s2)CCN1CCc1ccccc1 (stereo not given) | -7.27 | – |
| CN(C)C(=O)c1nc2ccc(Cl)cn2c1CNCc1cccc(OC(F)(F)F)c1 | -3.13 | – |
| Cc1nnsc1C(=O)N/N=C/c1ccccc1Cl | 2.37 | – |
| O=c1c2ccccc2c(-c2ccccc2)nn1Cc1ccccc1 | -8.38 | – |
| Cc1ccc(NC(=O)c2ccn(C(=O)Nc3ccccc3)n2)c(C)c1 | 0.815 | – |

| SMILES | activity change, negative = inhibition [%] | Potency |
| --- | --- | --- |
| Cc1ccccc1OCC(O)CN1CCN(c2ccccn2)CC1 (stereo not given) | -7.16 | – |
| Cc1cccc(N2C(=O)CC(SC(N)=Nc3ccccc3)C2=O)c1 (stereo not given) | 7.82 | – |
| O=c1c(O)c(Br)ccc2c(Br)c(O)c(O)c(O)c12 | – | 7.08 µM (active) |
| Cc1cc(=O)[nH]c(S)c1C#N | – | 28.2 µM (active) |
| CCOC(=O)N1CCN(C(=O)CSc2ccc(Cl)cc2)CC1 | -1.41 | – |
| Nn1c(SCc2ccccc2)nnc1C1CCCCC1 | -0.349 | – |
| CN1CCN(Cc2c(O)ccc3c2oc(=O)c2ccccc23)CC1 | -8.15 | – |
| COc1ccc(N(Cc2ccccc2)S(=O)(=O)c2cccc(C(=O)O)c2)cc1 | -0.26 | – |
| CC1(C)CC(=O)C(N=Nc2c(F)cccc2F)=C(O)C1 | -0.664 | – |
| CCCn1nc(C(=O)N2CCCc3ccccc32)c2ccccc2c1=O | 2.86 | – |
| Cc1onc(C(=O)NN)c1-c1csc(COc2ccccc2)n1 | 33.8 | – |
| O=C(Nc1ccc2c(c1)OCCO2)c1cnccn1 | 2.22 | – |
| O=C(NCc1ccccc1)c1ccc(S(=O)(=O)Nc2cccc(C(F)(F)F)c2)cc1 | 0.951 | – |
| CCCN(CCc1ccccc1)C1CCc2c(O)cccc2C1 (stereo not given) | 1.38 | – |
| O=[N+]([O-])c1ccccc1NCc1ccc(Cl)cc1 | -2.51 | – |
| COc1ccc(/C(O)=C2/C(=O)C(=O)N(CCCN(C)C)C2c2ccccc2)cc1OC (stereo not given) | -12.7 | – |
| CN(CC(O)COc1ccc(S(=O)(=O)N2CCOCC2)cc1Cl)C1CCCCC1 (stereo not given) | 12.2 | – |
| O=[N+]([O-])c1cc(Cl)cc(/C=N/NC(=S)Nc2cc(S(=O)(=O)N3CCOCC3)ccc2Cl)c1O | – | 8.91 µM (active) |
| COC(=O)c1cc(C(=O)CSc2nc(C)cc(C)n2)ccc1O | -28.2 | – |
| O=S(=O)(NCCc1csc(-c2ccccc2)n1)c1cccnc1 | -8.14 | – |
| CC1=NCCN1S(=O)(=O)c1cccc([N+](=O)[O-])c1 | -1.96 | – |
| O/N=C1\CC2(Cc3nonc31)OCCO2 | 0.0097 | – |
| COc1ccc(CNC(=O)CCC(=O)Nc2nnc(C(C)C)s2)cc1 | -15.9 | – |
| CCn1cc(C(=O)NCCCN2CCCCCC2)c(=O)c2cc(S(=O)(=O)N3CCc4ccccc4C3)ccc21 | – | 25.1 µM (active) |
| CCNC(=O)CC1C(=O)N(c2ccc(OC)cc2)C(=S)N1CCc1ccncc1 (stereo not given) | -7.56 | – |
| O=C1CC(Sc2ncn[nH]2)C(=O)N1c1ccccc1 (stereo not given) | – | 2.24 µM (active) |
| c1cnn(-c2cc(N3CCOCC3)ncn2)c1 | -0.0538 | – |
